The values that follow come from PubChem BioAssay (NCATS).

The nature of assay [1]: NS1 protein of Zika virus - qHTS assay to identify small molecule inhibitors in human HEK 293 cells (AID 1347053). Note: series mostly up to about 46 µM; nearly all actives have a fitted effect of over 55% in size. The method in brief:
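Inhibition of NS1 expression was scored in HEK 293 cells given compound 1 h ahead of MR766 virus (MOI = 0.5). Following 24 h at 37 C, two anti-NS1 antibodies generated a TR-FRET signal, scaled between uninfected and infected controls.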

Assay [2] is described as follows: qHTS of pediatric cancer cell lines to identify multiple opportunities for drug repurposing: Primary screen for TC32 cells (AID 1347089). Note: nearly all actives have a fitted effect of over 60% in size. Note: potency is the fitted concentration of half-maximal effect. The method in brief:
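Measured quantity: luminescence from CellTiter-Glo, reflecting metabolically active TC32 cells following 48 h of compound. Curves came straight from multi-point titrations, with 8 or 11 points in primary and 11 in confirmatory screening.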
For orientation: qHTS replaces the single test concentration by a dilution series.

A short description of assay [3]: qHTS of pediatric cancer cell lines to identify multiple opportunities for drug repurposing: Primary screen for DAOY cells (AID 1347090). Note: nearly all actives have a fitted effect of over 55% in size. Note: potency is the fitted concentration of half-maximal effect. The method in brief: (§1)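 Viability measured as metabolically active cells via CellTiter-Glo luminescence following 48 hours of compound exposure, 11-point dilutions in confirmatory testing. 500-1,000 cells/well plated 5 hours before dosing; controls were DMSO and 2.3 µM bortezomib.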

Assay [4] is described as follows: qHTS of pediatric cancer cell lines to identify multiple opportunities for drug repurposing: Primary screen for A673 cells (AID 1347092). Note: nearly all actives have a fitted effect of over 45% in size. Note: potency is the fitted concentration of half-maximal effect. The method in brief:
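Cells are plated, rested 5 h, dosed by pintool, incubated 48 h, then lysed with CellTiter-Glo and read by luminescence. DMSO is the neutral control; bortezomib at 2.3 uM final is the positive control.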

The nature of assay [5]: qHTS of pediatric cancer cell lines to identify multiple opportunities for drug repurposing: Primary screen for BT-37 cells (AID 1347094). Note: potency is the fitted concentration of half-maximal effect. The method in brief:
(§2)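 CRCs from 8- or 11-point titrations (lowest final 0.59 nM NPC, 0.78 nM MIPE). Cell viability: CellTiter-Glo after 48 h incubation, 15 min room-temperature development, luminescence imaging.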

Assay [6] is described as follows: qHTS of pediatric cancer cell lines to identify multiple opportunities for drug repurposing: Primary screen for NB-EBc1 cells (AID 1347095). Note: potency is the fitted concentration of half-maximal effect. The method in brief:
as §2

The nature of assay [7]: qHTS of pediatric cancer cell lines to identify multiple opportunities for drug repurposing: Primary screen for U-2 OS cells (AID 1347096). Note: nearly all actives have a fitted effect of over 50% in size. Note: potency is the fitted concentration of half-maximal effect. The method in brief:
(§3)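 Viability after 48 h compound treatment at 37C, 500-1,000 cells/well, read as ATP luminescence with CellTiter-Glo. Primary screens used 11-point (MIPE, 0.78 nM-46 µM) or 8-point (NPC, 0.59 nM-46 µM) final concentrations; follow-up screens used 11-point dilutions.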

A short description of assay [8]: qHTS of pediatric cancer cell lines to identify multiple opportunities for drug repurposing: Primary screen for Saos-2 cells (AID 1347097). Note: nearly all actives have a fitted effect of over 40% in size. Note: potency is the fitted concentration of half-maximal effect. The method in brief: as §2
Assay [9] in a line: qHTS of pediatric cancer cell lines to identify multiple opportunities for drug repurposing: Primary screen for SK-N-SH cells (AID 1347098). Note: nearly all actives have a fitted effect of over 65% in size. Note: potency is the fitted concentration of half-maximal effect. The method in brief:
(§4)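 Cells (500-1,000/well) rested 5 h, then received compounds for 48 h; metabolically active cells were measured by CellTiter-Glo luminescence. Final concentrations spanned up to 46 µM (MIPE, 11-point) or 0.59 nM-46 µM (NPC, 8-point) in primary screens, 11-point in follow-ups.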

Assay [10] can be described thus: qHTS of pediatric cancer cell lines to identify multiple opportunities for drug repurposing: Primary screen for NB1643 cells (AID 1347099). Note: nearly all actives have a fitted effect of over 50% in size. Note: potency is the fitted concentration of half-maximal effect. The method in brief: as §2
Assay [11] is described as follows: qHTS of pediatric cancer cell lines to identify multiple opportunities for drug repurposing: Primary screen for LAN-5 cells (AID 1347100). The method in brief:
as §3

Assay [12] in a line: qHTS of pediatric cancer cell lines to identify multiple opportunities for drug repurposing: Primary screen for BT-12 cells (AID 1347101). Note: nearly all actives have a fitted effect of over 25% in size. Note: potency is the fitted concentration of half-maximal effect. The method in brief:
as §4

The nature of assay [13]: qHTS of pediatric cancer cell lines to identify multiple opportunities for drug repurposing: Primary screen for Rh18 cells (AID 1347102). Note: nearly all actives have a fitted effect of over 65% in size. Note: potency is the fitted concentration of half-maximal effect. The method in brief:
as §3

Assay [14] in a line: qHTS of pediatric cancer cell lines to identify multiple opportunities for drug repurposing: Primary screen for OHS-50 cells (AID 1347103). Note: nearly all actives have a fitted effect of over 40% in size. Note: potency is the fitted concentration of half-maximal effect. The method in brief:
as §4

Assay [15] can be described thus: qHTS of pediatric cancer cell lines to identify multiple opportunities for drug repurposing: Primary screen for RD cells (AID 1347104). Note: nearly all actives have a fitted effect of over 55% in size. Note: potency is the fitted concentration of half-maximal effect. The method in brief: as §2
Assay [16] can be described thus: qHTS of pediatric cancer cell lines to identify multiple opportunities for drug repurposing: Primary screen for SJ-GBM2 cells (AID 1347091). Note: potency is the fitted concentration of half-maximal effect. The method in brief:
as §1

Assay [17] is described as follows: qHTS of pediatric cancer cell lines to identify multiple opportunities for drug repurposing: Primary screen for SK-N-MC cells (AID 1347093). Note: potency is the fitted concentration of half-maximal effect. The method in brief:
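Metabolically active cells were quantified by ATP-dependent luminescence (CellTiter-Glo, 15 min at room temperature) following 48 h treatment. Cells had been plated at 500-1,000 per well and settled for 5 h beforehand.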

Records with an inconclusive call do not appear. Activity calls are given as the source filed them. Calls come from the whole dose curve; as a rule, active = well fitted curve in the direction sought with a large enough effect; inconclusive = small, poorly fitted or top-dose-only effect, or another doubt; inactive = no such curve, though single readings can be large; an effect the other way counts as inactive or inconclusive.

In the case of `C[C@H]1[C@H](NC(=O)/C(=N/OC(C)(C)C(=O)O)c2csc(N)n2)C(=O)N1S(=O)(=O)O` (stereo in doubt), the Potency result in [1], in [2], in assay [3], in assay [4], in assay [5] and in assay [6] was “inactive” in each case. For the same compound, the Potency entry in assay [7], in assay [8], in [9], in [10], in assay [11] and in assay [12] was “inactive” throughout. Moreover, the Potency entry in assay [13], in assay [14] and in [15] was “inactive” in each case.

As for `C[C@H](O)C(=O)Nc1c(I)c(C(=O)NC(CO)CO)c(I)c(C(=O)NC(CO)CO)c1I`, the Potency result in assay [1], in [2], in assay [3], in assay [4], in assay [5] and in assay [6] was “inactive” throughout. For the same compound, the Potency entry in assay [7], in assay [8], in assay [9], in [10], in assay [11] and in assay [12] was “inactive” each time. Also, the Potency entry in assay [13] was “inactive”.

Regarding `O=C(Nc1ccc(Oc2ccc(Cl)cc2)c(Cl)c1)c1cc(I)cc(I)c1O`, the Potency result in [1], in assay [2], in assay [3], in assay [5], in [7] and in assay [12] was “inactive” throughout. Besides, the Potency entry in [13] was “inactive”. For the same compound, the Potency in assay [16] was 15000 nM (active); in assay [6], 26600 nM (active).

Consider `c1ccc(OCc2ccc(CCCN3CCOCC3)cc2)cc1`, for which the Potency result in assay [1], in [2], in [3], in [4], in [17] and in [5] was “inactive” in each case. In addition, the Potency entry in assay [6], in assay [7], in [8], in assay [9], in [10] and in assay [13] was “inactive” throughout.

With `NC(CS)C(=O)O` (stereo not drawn), the Potency entry in [1], in [2], in assay [3], in [4], in assay [17] and in assay [5] was “inactive” in each case. Besides, the Potency entry in assay [6], in assay [7], in [8], in assay [9], in assay [11] and in [12] was “inactive” throughout. In addition, the Potency entry in [13], in assay [14] and in [15] was “inactive” throughout.

In the case of `CC1(C)OC[C@@H](COC(=O)CCc2ccc(OC[C@@H](O)CNCCNC(=O)N3CCOCC3)cc2)O1`, the Potency entry in assay [1], in assay [2], in assay [3], in assay [4], in assay [17] and in [5] was “inactive” throughout. The Potency result in [6], in [7], in assay [8], in [9], in [10] and in [11] was “inactive” in each case. Besides, the Potency entry in [12], in assay [13], in assay [14] and in assay [15] was “inactive” in each case.

In the case of `O=C1OC(c2ccc(O)cc2)(c2ccc(O)cc2)c2ccccc21`, the Potency result in [1], in assay [2], in assay [3], in [16], in assay [17] and in assay [5] was “inactive” each time. Moreover, the Potency entry in assay [7], in assay [8], in assay [9], in assay [11], in [12] and in [13] was “inactive” throughout. Moreover, the Potency entry in [14] was “inactive”.

Consider `CN1CCN(CCCN2c3ccccc3Sc3ccc(S(=O)(=O)N(C)C)cc32)CC1`, for which the Potency entry in [1], in assay [2], in assay [3], in assay [7] and in [10] was “inactive” in each case. The Potency was 18800 nM (active) in assay [16], 15400 nM (active) in [9], 23700 nM (active) in assay [13] and 24600 nM (active) in assay [14].

On to `O=C1c2ccccc2C(=O)C1c1ccccc1`, for which the Potency result in [1], in [2], in [3], in assay [4], in [17] and in assay [5] was “inactive” each time. Also, the Potency entry in assay [6], in assay [7], in assay [8], in assay [9], in [10] and in assay [11] was “inactive” throughout. Besides, the Potency entry in assay [12], in assay [13], in assay [14] and in assay [15] was “inactive” throughout.

Consider `NCCC(O)(P(=O)(O)O)P(=O)(O)O`, for which the Potency entry in [1], in assay [2], in assay [3], in assay [4], in assay [17] and in assay [5] was “inactive” throughout. Besides, the Potency entry in [6], in assay [7], in assay [8], in assay [9], in assay [10] and in assay [12] was “inactive” each time. The Potency entry in assay [13], in assay [14] and in assay [15] was “inactive” each time.

With `CC(C)N=C(N)/N=C(\N)Nc1ccc(Cl)cc1`, the Potency result in assay [1], in [2], in [3], in [16], in assay [5] and in assay [6] was “inactive” in each case. In addition, the Potency result in [7] is “inactive”.

With `Cc1c(C)n(CCN(C)C)c2ccc(C(=O)OCCN(C)C)cc12`, the Potency result in [1], in assay [2], in [3], in assay [16], in assay [5] and in assay [6] was “inactive” in each case. The Potency entry in [7], in assay [8], in assay [10], in assay [11], in [13] and in assay [14] was “inactive” throughout. Also, the Potency entry in assay [15] was “inactive”.

As to `C[C@@H]1C[C@H]2[C@@H]3C[C@H](F)C4=CC(=O)C(Cl)=C[C@]4(C)[C@@]3(F)[C@@H](O)C[C@]2(C)[C@@]1(O)C(=O)CO`, the Potency result in assay [1], in [2], in assay [3], in assay [4], in assay [17] and in assay [5] was “inactive” each time. For the same compound, the Potency entry in assay [7], in assay [8], in assay [9], in assay [11], in assay [12] and in [13] was “inactive” throughout. Besides, the Potency result in assay [14] and in assay [15] was “inactive” throughout.

For the compound `COc1cccc2c1C(=O)c1c(O)c3c(c(O)c1C2=O)C[C@@](O)(C(C)=O)C[C@@H]3O[C@H]1C[C@H](N)[C@H](O)[C@H](C)O1`, in assay [1], the Potency result was “inactive”. Moreover, the Potency was 236 nM (active) in assay [2]; 1060 nM (active) in assay [3]; 266 nM (active) in assay [4]; 84.1 nM (active) in [17]; 110 nM (active) in assay [5]; 53.1 nM (active) in assay [6]. The Potency in assay [7] is 6680 nM (active); in assay [8], 266 nM (active); in [9] it was 386 nM (active); in assay [10] it was 133 nM (active); in assay [12] it was 550 nM (active); in [13], 473 nM (active). Further, the Potency is 347 nM (active) in assay [14] and 1190 nM (active) in assay [15].

On to `C[C@]12CC[C@H]3[C@@H](CCC4=CC(=O)CC[C@@]43C)[C@@H]1CC[C@@H]2C(=O)CO`, for which the Potency result in assay [1], in assay [2], in [3], in [4], in [17] and in [5] was “inactive” each time. Besides, the Potency result in assay [6], in assay [7], in [8], in assay [9], in [10] and in assay [11] was “inactive” throughout. The Potency entry in assay [13] and in [15] was “inactive” each time.

Consider `O=C(COc1ccc(Cl)cc1)N1CCN(Cc2ccc3c(c2)OCO3)CC1`, for which the Potency entry in assay [1], in [2], in assay [3], in assay [4], in [17] and in assay [5] was “inactive” each time. Besides, the Potency result in assay [7], in assay [8], in assay [9], in assay [10], in assay [13] and in [15] was “inactive” in each case.
